We go through 44 compounds from PubChem BioAssay (NCATS).

Experiment [1] in a line: qHTS to identify inhibitors of the type 1 interferon - major histocompatibility complex class I in skeletal muscle: primary screen against the NCATS LOPAC collection (AID 1347405).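 Further: lytic HiBiT luminescence reporting HLA-B protein level.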 Further: potency means the concentration at half of the fitted maximal effect. The gist of the method:
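Immortalized human C25cl48 myoblasts with HiBiT knocked into endogenous HLA-B*08:01 were stimulated with 4.0 ng/ml IFN-beta and given compounds in a 7-point, 1:4.3 titration from 46 uM final; after 24 hrs, lytic HiBiT luminescence was read.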
(In qHTS, concentration-response curves come from the screen itself.)

A short description of experiment [2]: qHTS to identify inhibitors of the type 1 interferon - major histocompatibility complex class I in skeletal muscle: primary screen against the NCATS Pharmaceutical Collection (AID 1347407).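 Further: luminescence of HiBiT knocked into endogenous HLA-B as interferon-induced MHC class I level.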 In short, it runs like this: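 Compounds […] were added to CRISPR-engineered HLA-B-HiBiT C25cl48 human myoblasts with 4.0 ng/ml IFN-beta. After 24 hrs at 37 C, cells were lysed and HiBiT luminescence measured.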

Experiment [3] is described as follows: qHTS for inhibitors of adenylyl cyclases using a fission yeast platform: a pilot screen against the NCATS LOPAC library (AID 1347410). The gist of the method: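 GFP from fbp1-GFP reporter, read by Acumen laser cytometry, indicates AC inhibition in fission yeast expressing AC9, GNAS and PDE4D2. Cells grown 18 h in the dark at 30C with compounds, final up to 57 uM.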

In experiment [4] the target is Protein phosphatase 1D (Homo sapiens) (UniProt O15297). Description: RapidFire Mass Spectrometry qHTS Assay for Modulators of WT P53-Induced Phosphatase 1 (WIP1) (AID 1347424).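 Further: amount of dephosphorylated VEPPL-S-QETFS peptide product formed by WIP1; series mostly up to about 63 µM.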 In short, it runs like this: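 10 nM WIP1 preincubated with compounds 1 hr at room temperature in pH 7.5 Tris buffer with 30 mM MgCl2, 1 mM TCEP; 2 uM VEPPL-pS-QETFS phosphopeptide for 5 min, formic acid quench; dephosphorylated product quantified by RapidFire MS against labelled standard.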

For experiment [5] the target is unchanged. Description: Rhodamine-PBP qHTS Assay for Modulators of WT P53-Induced Phosphatase 1 (WIP1) (AID 1347425). In short, it runs like this:
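Read-out: Rhodamine-PBP fluorescence (ex 525/em 598 nm) for released Pi, read each minute for 11 min after adding 10 uM VEPPL-pS-QETFS; signal taken as f1 minus pre-substrate f0. Enzyme 5 nM WIP1 with 1 hr room-temperature compound preincubation.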

Inconclusive results are not listed. Where a call stands in place of a potency, no number is given. Activity calls are given as the source filed them. The call rests on the fitted dose curve; in most records, active means well fitted curve in the direction sought with a large enough effect; inconclusive means small, poorly fitted or top-dose-only effect, or another doubt; inactive means no such curve, though single readings can be large; an effect the other way counts as inactive or inconclusive.

Protein phosphatase 1D (Homo sapiens), sequence (O15297 whole entry, looked up): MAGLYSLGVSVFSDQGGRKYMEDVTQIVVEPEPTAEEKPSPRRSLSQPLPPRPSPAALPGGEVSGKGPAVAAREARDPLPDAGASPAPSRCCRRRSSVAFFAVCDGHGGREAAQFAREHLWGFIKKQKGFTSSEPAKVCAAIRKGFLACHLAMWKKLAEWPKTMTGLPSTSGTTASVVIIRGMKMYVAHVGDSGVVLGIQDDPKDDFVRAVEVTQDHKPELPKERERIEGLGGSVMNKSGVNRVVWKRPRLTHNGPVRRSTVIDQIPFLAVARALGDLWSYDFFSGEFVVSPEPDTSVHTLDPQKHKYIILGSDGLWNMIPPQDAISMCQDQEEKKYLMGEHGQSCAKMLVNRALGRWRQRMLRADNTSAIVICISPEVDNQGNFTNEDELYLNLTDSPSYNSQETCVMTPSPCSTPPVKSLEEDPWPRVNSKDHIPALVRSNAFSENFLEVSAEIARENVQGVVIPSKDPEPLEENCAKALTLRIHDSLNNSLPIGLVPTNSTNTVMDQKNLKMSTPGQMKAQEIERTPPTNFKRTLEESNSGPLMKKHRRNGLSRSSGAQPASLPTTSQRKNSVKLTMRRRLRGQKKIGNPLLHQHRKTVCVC

Regarding `CO[C@H]1O[C@@H]2O[C@]3(C)CC[C@@H]4[C@@H](C)CC[C@H]([C@H]1C)[C@]24OO3`, the Potency result in experiment [1] was “inactive”.
As for `CC(C)CC(NP(=O)(O)O[C@@H]1O[C@@H](C)[C@H](O)[C@@H](O)[C@H]1O)C(=O)NC(Cc1c[nH]c2ccccc12)C(=O)O` (stereo partly specified), the Potency result in experiment [1] is “inactive”.
On to `Nc1nc2ccc(Cl)cc2n2c(-c3ccccc3)nnc12`, for which, in experiment [1], the Potency entry was “inactive”.
On the same count and under the same terms, for `CNC(=O)[C@H]1O[C@@H](n2cnc3c(NCc4cccc(I)c4)ncnc32)[C@H](O)[C@@H]1O` the value was “inactive”; for `N[C@H](CCCP(=O)(O)O)C(=O)O`, “inactive”; for `NC(=O)C(=O)O`, “inactive”.
On to `O=C(O)c1cc(=O)c2c(Cl)cc(Cl)cc2[nH]1`, for which the Potency entry in experiment [1] was “inactive”.
Regarding `NC[C@H]1O[C@@H](n2cnc3c(N)ncnc32)[C@H](O)[C@@H]1O`, in experiment [1], the Potency entry is “inactive”.
Same read-out and setting: the value for `Nc1nc(Nc2ccccc2)nc2c1ncn2[C@@H]1O[C@H](CO)[C@@H](O)[C@H]1O` was “inactive”.
The same measure, in the same setting: for `COc1ccc(/C=C2\COc3ccc(C)cc3C2=O)cc1O` the value was 14.1 µM (active).
For `CCC1C(=O)OCC1Cc1cncn1C` (stereo unspecified), the Potency result in experiment [1], in experiment [2] and in experiment [4] was “inactive” throughout. Moreover, the result in experiment [3] and in experiment [5] was inactive.
Regarding `COc1ccc(NC(=O)/C=C/c2ccc(Cl)cc2)cc1`, the Potency entry in experiment [1] is “inactive”.
On to `COc1cccc(C(=O)NCCN2CCN(c3ccc(Cl)cc3)CC2)c1`, for which, in experiment [1], the Potency entry was “inactive”. Further, the call in experiment [3] was inactive.
Regarding `CSc1nc(N)c2ncn([C@@H]3O[C@H](COP(=O)(O)OP(=O)(O)OP(=O)(O)O)[C@@H](O)[C@H]3O)c2n1`, the Potency result in experiment [1] is “inactive”.
On the same count and under the same terms, for `COc1cc2c(CCNC(C)=O)c[nH]c2cc1Cl` the value was “inactive”.
Regarding `C[C@@H](CN1CCC(Cc2ccccc2)CC1)[C@@H](O)c1ccc(O)cc1`, in experiment [1], the Potency result was “inactive”.
On to `CN1CCc2ccccc2Cc2[nH]c3ccccc3c2CC1`, for which the Potency result in experiment [1] was “inactive”.
On the same count and under the same terms, for `CN1C2CC(OC(=O)[C@H](CO)c3ccccc3)CC1C1OC12` (stereo partly specified) the value was “inactive”.
Turning to `CC(C)c1cccc(C(C)C)c1N1C(=O)c2ccc(O)cc2C1=O`, in experiment [1], the Potency entry was “inactive”. Also, the call in experiment [3] was inactive.
For the compound `CC(N)C(=O)OC(C)(C)Cc1ccc(Cl)cc1` (stereo unspecified), the Potency entry in experiment [1], in experiment [2] and in experiment [4] was “inactive” each time. The outcome in experiment [5] was inactive.
As for `CCCN(CC1CC1)c1nc(C)nc(Nc2c(Cl)cc(Cl)cc2Cl)c1Cl`, the Potency entry in experiment [1] was “inactive”.
For `CCOC(=O)C1=C(C)NC(C)=C(C(=O)OCC)C1c1c(F)c(F)c(F)c(F)c1F`, the Potency in experiment [1] is 20 µM (active). Besides, in experiment [3], the result was inactive.
For the compound `CN1C2CCC1CC(OC(=O)C(O)c1ccccc1)C2` (stereo unspecified), the Potency result in experiment [1] was “inactive”. In addition, in experiment [3], the call was inactive.
With `Nc1nc(Cl)nc2c1ncn2[C@@H]1O[C@H](CO)[C@@H](O)[C@H]1O`, the Potency result in experiment [1] is “inactive”. The compound was classed as inactive in experiment [3].
Consider `S=c1[nH]c(-c2ccccc2)cn1-c1ccccc1`, for which the Potency result in experiment [1] is “inactive”. Besides, the result in experiment [3] was inactive.
Turning to `NCCCCC(=O)O`, the Potency result in experiment [1] was “inactive”. Also, the outcome in experiment [3] was inactive.
On to `CC1CN(S(=O)(=O)c2cccc3cnccc23)CCN1` (stereo unspecified), for which the Potency entry in experiment [1] is “inactive”. Further, in experiment [3], the compound was called inactive.
With `O=c1[nH]c2cc(C(F)(F)F)ccc2n1-c1cc(C(F)(F)F)ccc1O`, in experiment [1], the Potency entry was “inactive”. Moreover, in experiment [3], the compound was classed as inactive.
`O=C1C(SCCO)=C(SCCO)C(=O)c2ccccc21`: the Potency in experiment [1] is 10 µM (active). Further, in experiment [3], the outcome was inactive.
The like results for `O=C(O)c1cc([N+](=O)[O-])ccc1NCCCc1ccccc1` were, in that order, “inactive” and “inactive”.
The like results for `CC(C)(NS(=O)(=O)c1ccc(Oc2ccc(F)cc2)cc1)C(=O)NO` were, in that order, “inactive” and “inactive”.
With `COCCOc1cc2ncnc(Cl)c2cc1OCCOC`, the Potency entry in experiment [1] is “inactive”. The compound was called inactive in experiment [3].
Turning to `Cn1ncc(S(=O)(=O)Cc2ccccc2)c(Br)c1=O`, the Potency result in experiment [1] is “inactive”. Further, the outcome in experiment [3] was inactive.
Regarding `NC(N)=NC(=O)c1nc(Cl)c(N2CCCCCC2)nc1N`, the Potency entry in experiment [1] was “inactive”. In addition, the compound was classed as inactive in experiment [3].
Turning to `CC[C@H]1OC(=O)[C@H](C)C(O[C@H]2C[C@@](C)(OC)[C@@H](O)[C@H](C)O2)[C@H](C)[C@@H](OC2O[C@H](C)C[C@H](N(C)C)[C@H]2O)[C@](C)(O)C[C@@H](C)CN(C)[C@H](C)[C@@H](O)[C@]1(C)O` (stereo partly specified), the Potency entry in experiment [1] is “inactive”. For the same compound, the outcome in experiment [3] was inactive.
In the case of `CNc1ncnc2c1ncn2[C@@H]1O[C@H](CO)[C@@H](O)[C@H]1O`, the Potency result in experiment [1] was “inactive”. Besides, the result in experiment [3] was inactive.
Consider `OC[C@H]1O[C@@H](n2cnc3c(NC4CCCCC4)ncnc32)[C@H](O)[C@@H]1O`, for which, in experiment [1], the Potency entry was “inactive”. Moreover, in experiment [3], the call was inactive.
For `O=C(Nc1ccc2[nH]ncc2c1)C1CCC1`, the Potency entry in experiment [1] was “inactive”. Also, the outcome in experiment [3] was inactive.
Regarding `CN(C)C(N)=NCCC[C@H](N)C(=O)O`, in experiment [1], the Potency entry was “inactive”. Also, the result in experiment [3] was inactive.
Take `CCCC(CCC)C(=O)OC1CC2CCC(C1)[N+]2(C)C` (stereo unspecified): the Potency result in experiment [1] is “inactive”. In experiment [3], the call was inactive.
As for `O=Nc1ccc2oc(=O)ccc2c1`, the Potency result in experiment [1] was “inactive”. Further, the outcome in experiment [3] was inactive.
Consider `CCNc1nc2c(ncn2[C@H]2C[C@H](O)[C@@H](CO)O2)c(=O)[nH]1`, for which the Potency entry in experiment [1] is “inactive”. Besides, in experiment [3], the compound was called inactive.
`CCCCCCCCc1ccc(-c2ccc(C(=O)O)cc2)cc1`: the Potency result in experiment [1] was “inactive”. Moreover, the compound was classed as inactive in experiment [3].
Take `N[C@@H](CC(=O)O)C(=O)O`: the Potency entry in experiment [1] was “inactive”. In addition, the call in experiment [3] was inactive.
